Measured values taken from PubChem BioAssay (EPA / NIEHS).
Calls of active or inactive are those of the source. How the source made its calls: active means hit-call score of the fitted dose curve at least 0.9, where 1 is the maximum; inactive means score below 0.9.

Assays:
Settings in all cases: mRNA level, 48 h; actives raise or lower the signal
[1] = read-out: Bcl-2 (BAX) gene, BAX (gene 581); experiment: LTEA_HepaRG_BAX: Life Technologies and Expression Analysis (LTEA) Assay for Bcl-2 (BAX) gene using HepaRG (AID 2283470)
Outline: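 Human HepaRG cells treated in duplicate for 48 h across eight concentrations (max 100 uM, 0.5% DMSO); BAX expression measured by qRT-PCR.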

[2] = read-out: adenosine kinase (ADK) gene, ADK (gene 132); experiment: LTEA_HepaRG_ADK: Life Technologies and Expression Analysis (LTEA) Assay for adenosine kinase (ADK) gene using HepaRG (AID 2283471)
Outline: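 Read-out is ADK transcript level measured by qRT-PCR and normalised to three housekeeping genes. Cells are human HepaRG, dosed for 48 h at up to 100 uM in 0.5% DMSO. Gain or loss of signal is fitted against DMSO controls.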

[3] = read-out: Alpha-fetoprotein (AFP) gene, AFP (gene 174); experiment: LTEA_HepaRG_AFP: Life Technologies and Expression Analysis (LTEA) Assay for Alpha-fetoprotein (AFP) gene using HepaRG (AID 2283472)
Outline: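 Measures AFP mRNA change in HepaRG after 48 h chemical exposure (8 half-log concentrations, highest 100 uM, 0.5% DMSO). Fold change relative to DMSO, fitted in both directions.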

BCL2L11 (gene 10018) = experiment: LTEA_HepaRG_BCL2L11: Life Technologies and Expression Analysis (LTEA) Assay for Bcl-2 (BCL2L11) gene using HepaRG (AID 2283473)
Outline: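 Differentiated human HepaRG cells were exposed 48 h in serum-free induction medium to eight half-log concentrations up to 100 uM in 0.5% DMSO, in duplicate. BCL2L11 mRNA was quantified by TaqMan qRT-PCR, normalized to ACTB, GAPDH and POLR2A; induction or repression fitted versus DMSO.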

[4] = read-out: Apolipoprotein A-V (APOA5) gene, APOA5 (gene 116519); experiment: LTEA_HepaRG_APOA5: Life Technologies and Expression Analysis (LTEA) Assay for Apolipoprotein A-V (APOA5) gene using HepaRG (AID 2283474)
Outline: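 Differentiated HepaRG cells in serum-free induction medium, exposed 48 h in duplicate to eight half-log concentrations topping at 100 uM (0.5% DMSO). APOA5 mRNA by Fluidigm TaqMan qRT-PCR, normalized to ACTB, GAPDH and POLR2A; bidirectional fit versus DMSO.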

[5] = read-out: Bcl-2 (BID) gene, BID (gene 637); experiment: LTEA_HepaRG_BID: Life Technologies and Expression Analysis (LTEA) Assay for Bcl-2 (BID) gene using HepaRG (AID 2283476)
Outline: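 Assay used HepaRG hepatic cells treated 48 h in serum-free medium with half-log dilutions from 100 uM. Endpoint: BID mRNA, qRT-PCR, normalized to ACTB/GAPDH/POLR2A.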

[6] = read-out: Cytochrome P450 (CYP24A1), CYP24A1 (gene 1591); experiment: LTEA_HepaRG_CYP24A1: Life Technologies and Expression Analysis (LTEA) Assay for Cytochrome P450 (CYP24A1) using HepaRG (AID 2283478)
Outline: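 HepaRG cells plated 48 h, then exposed in duplicate in serum-free induction medium for 48 h to 8-point half-log series from 100 uM in 0.5% DMSO. CYP24A1 mRNA by Fluidigm qRT-PCR, normalized to ACTB, GAPDH, POLR2A; bidirectional fit versus DMSO.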

[7] = read-out: Cytochrome P450 (CYP1A2), CYP1A2 (gene 1544); experiment: LTEA_HepaRG_CYP1A2: Life Technologies and Expression Analysis (LTEA) Assay for Cytochrome P450 (CYP1A2) using HepaRG (AID 2283479)
Outline: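 Differentiated human HepaRG cells in serum-free induction medium exposed 48 hours in duplicate to 8 half-log concentrations from 100 uM, 0.5% DMSO. CYP1A2 mRNA quantified by qRT-PCR, normalized to ACTB, GAPDH and POLR2A; bidirectional fitting versus DMSO.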

[8] = read-out: cysteine-aspartic acid protease (CASP8), CASP8 (gene 841); experiment: LTEA_HepaRG_CASP8: Life Technologies and Expression Analysis (LTEA) Assay for cysteine-aspartic acid protease (CASP8) using HepaRG (AID 2283480)
Outline: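 qRT-PCR readout of CASP8 mRNA, normalized to three housekeeping genes, after 48 h chemical exposure of HepaRG cells; 8-point half-log series, top 100 uM, 0.5% DMSO vehicle. Bidirectional curve fitting against DMSO baseline.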

[9] = read-out: Cytochrome P450 (CYP2B6), CYP2B6 (gene 1555); experiment: LTEA_HepaRG_CYP2B6: Life Technologies and Expression Analysis (LTEA) Assay for Cytochrome P450 (CYP2B6) using HepaRG (AID 2283481)
Outline: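 Differentiated human HepaRG cells in serum-free induction medium, dosed in duplicate for 48 h over 8 half-log concentrations topping at 100 uM (0.5% DMSO). CYP2B6 mRNA measured by TaqMan qRT-PCR, normalized to ACTB, GAPDH, POLR2A; bidirectional fit versus DMSO.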

[10] = read-out: Cytochrome P450 2C19 (Homo sapiens) (UniProt P33261); experiment: LTEA_HepaRG_CYP2C19: Life Technologies and Expression Analysis (LTEA) Assay for CYP2C19 using HepaRG (AID 2283482)
Outline: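 Differentiated HepaRG cells in serum-free induction medium exposed 48 h in duplicate, 8 concentrations from 100 uM by half-log steps in 0.5% DMSO. CYP2C19 mRNA measured by TaqMan qRT-PCR, normalized to ACTB, GAPDH, POLR2A. Bidirectional fit versus DMSO.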

CYP2C8 (gene 1558) = experiment: LTEA_HepaRG_CYP2C8: Life Technologies and Expression Analysis (LTEA) Assay for CYP2C8 using HepaRG (AID 2283483)
Outline: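 HepaRG (human liver line), 48 h chemical exposure, 8-pt half-log series from 100 uM, 0.5% DMSO vehicle. Readout: CYP2C8 transcript by qRT-PCR, housekeeping-normalized. Bidirectional fit vs DMSO baseline.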

CYP2E1 (gene 1571) = experiment: LTEA_HepaRG_CYP2E1: Life Technologies and Expression Analysis (LTEA) Assay for CYP2E1 using HepaRG (AID 2283485)
Outline: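 Assay uses 48 h exposure of HepaRG hepatic cells, eight concentrations to 100 uM. Expression of CYP2E1 is quantified by TaqMan qRT-PCR with ACTB, GAPDH and POLR2A normalization; curves fitted in both directions relative to vehicle.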

CYP4A11 (gene 1579) = experiment: LTEA_HepaRG_CYP4A11: Life Technologies and Expression Analysis (LTEA) Assay for CYP4A11 using HepaRG (AID 2283486)
Outline: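 Differentiated HepaRG cells, 48 h after plating, exposed in duplicate for 48 h to 8 half-log concentrations up to 100 uM in 0.5% DMSO in serum-free induction medium. CYP4A11 mRNA measured by TaqMan qRT-PCR, normalized to ACTB, GAPDH and POLR2A.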

[11] = read-out: Cytochrome P450 3A4 (Homo sapiens) (UniProt P08684); experiment: LTEA_HepaRG_CYP3A4: Life Technologies and Expression Analysis (LTEA) Assay for CYP3A4 using HepaRG (AID 2283487)
Outline: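 HepaRG, 48 h exposure, 8-pt CRC from 100 uM (half-log), 0.5% DMSO, duplicates; serum-free induction medium. Readout: CYP3A4 mRNA, qRT-PCR, ACTB/GAPDH/POLR2A normalization. Bidirectional fit vs DMSO.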

[12] = read-out: DNA damage-inducible transcript 3 (DDIT3), DDIT3 (gene 1649); experiment: LTEA_HepaRG_DDIT3: Life Technologies and Expression Analysis (LTEA) Assay for DNA damage-inducible transcript 3 (DDIT3) using HepaRG (AID 2283488)
Outline: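 Eight-point concentration-response (100 uM highest, half-log dilutions) in HepaRG, 48 h, duplicate wells. Endpoint: qRT-PCR mRNA, normalized (ACTB, GAPDH, POLR2A), bidirectional fitting with DMSO as baseline.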

[13] = read-out: Pro-epidermal growth factor (Homo sapiens) (UniProt P01133); experiment: LTEA_HepaRG_EGF: Life Technologies and Expression Analysis (LTEA) Assay for Epidermal growth factor (EGF) using HepaRG (AID 2283489)
Outline: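 HepaRG cells (~100,000/well, 48 h pre-culture) exposed in duplicate for 48 h in serum-free induction medium to 8 half-log concentrations up to 100 uM in 0.5% DMSO. EGF mRNA by qRT-PCR, normalized to ACTB/GAPDH/POLR2A; bidirectional fit versus DMSO.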

[14] = read-out: Early growth response protein 1 (EGR1) transcription factor, EGR1 (gene 1958); experiment: LTEA_HepaRG_EGR1: Life Technologies and Expression Analysis (LTEA) Assay for Early growth response protein 1 (EGR1) transcription factor using HepaRG (AID 2283490)
Outline: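 HepaRG, 48 h exposure, 8-pt half-log series from 100 uM, 0.5% DMSO vehicle; EGR1 transcript by TaqMan qRT-PCR (Fluidigm array), housekeeping-normalized; bidirectional fit relative to DMSO baseline.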

[15] = read-out: Ezrin (EZR), EZR (gene 7430); experiment: LTEA_HepaRG_EZR: Life Technologies and Expression Analysis (LTEA) Assay for Ezrin (EZR) using HepaRG (AID 2283491)
Outline: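 Read-out is EZR transcript level by qRT-PCR, normalized to three housekeeping genes and fitted bidirectionally against the DMSO control. Human HepaRG cells received test chemicals for 48 h at eight half-log concentrations up to 100 uM in 0.5% DMSO.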

[16] = read-out: Cytochrome P450 3A7 (Homo sapiens) (UniProt P24462); experiment: LTEA_HepaRG_CYP3A7: Life Technologies and Expression Analysis (LTEA) Assay for CYP3A7 using HepaRG (AID 2283492)
Outline: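 Differentiated HepaRG cells in serum-free induction medium exposed 48 h in duplicate to 8-point half-log series from 100 uM top in 0.5% DMSO. CYP3A7 mRNA by qRT-PCR, normalized to ACTB/GAPDH/POLR2A, bidirectional fit versus DMSO.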

Measured: AC50

Chain of Cytochrome P450 3A4 (Homo sapiens) (P08684 whole entry, looked up): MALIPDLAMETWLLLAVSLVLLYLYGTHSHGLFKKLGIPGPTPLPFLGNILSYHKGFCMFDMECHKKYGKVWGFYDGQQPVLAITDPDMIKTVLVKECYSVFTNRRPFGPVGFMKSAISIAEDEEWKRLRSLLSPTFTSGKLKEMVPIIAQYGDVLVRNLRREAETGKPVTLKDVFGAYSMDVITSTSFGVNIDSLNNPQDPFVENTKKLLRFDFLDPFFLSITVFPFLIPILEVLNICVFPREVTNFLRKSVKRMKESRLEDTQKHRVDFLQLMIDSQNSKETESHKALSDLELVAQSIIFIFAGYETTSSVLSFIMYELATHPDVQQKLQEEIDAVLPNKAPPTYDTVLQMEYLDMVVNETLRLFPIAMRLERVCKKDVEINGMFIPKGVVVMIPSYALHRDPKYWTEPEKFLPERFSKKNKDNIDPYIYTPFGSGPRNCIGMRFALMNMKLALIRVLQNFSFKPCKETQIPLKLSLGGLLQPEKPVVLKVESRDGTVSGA
Chain of Cytochrome P450 2C19 (Homo sapiens) (P33261 whole entry, looked up): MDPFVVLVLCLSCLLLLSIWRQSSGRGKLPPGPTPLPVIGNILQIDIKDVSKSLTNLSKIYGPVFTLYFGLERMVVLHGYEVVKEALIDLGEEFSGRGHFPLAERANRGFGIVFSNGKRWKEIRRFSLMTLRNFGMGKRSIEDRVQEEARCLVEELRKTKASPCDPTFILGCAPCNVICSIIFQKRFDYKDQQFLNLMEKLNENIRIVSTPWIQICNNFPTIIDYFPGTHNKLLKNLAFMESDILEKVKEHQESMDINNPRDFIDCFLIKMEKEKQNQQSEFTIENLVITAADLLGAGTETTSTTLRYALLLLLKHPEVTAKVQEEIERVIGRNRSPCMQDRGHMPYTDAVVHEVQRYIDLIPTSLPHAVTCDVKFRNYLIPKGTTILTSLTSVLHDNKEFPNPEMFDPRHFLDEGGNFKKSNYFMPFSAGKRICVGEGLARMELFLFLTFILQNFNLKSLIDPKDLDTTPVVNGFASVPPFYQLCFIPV
Chain of Cytochrome P450 3A7 (Homo sapiens) (P24462 whole entry, looked up): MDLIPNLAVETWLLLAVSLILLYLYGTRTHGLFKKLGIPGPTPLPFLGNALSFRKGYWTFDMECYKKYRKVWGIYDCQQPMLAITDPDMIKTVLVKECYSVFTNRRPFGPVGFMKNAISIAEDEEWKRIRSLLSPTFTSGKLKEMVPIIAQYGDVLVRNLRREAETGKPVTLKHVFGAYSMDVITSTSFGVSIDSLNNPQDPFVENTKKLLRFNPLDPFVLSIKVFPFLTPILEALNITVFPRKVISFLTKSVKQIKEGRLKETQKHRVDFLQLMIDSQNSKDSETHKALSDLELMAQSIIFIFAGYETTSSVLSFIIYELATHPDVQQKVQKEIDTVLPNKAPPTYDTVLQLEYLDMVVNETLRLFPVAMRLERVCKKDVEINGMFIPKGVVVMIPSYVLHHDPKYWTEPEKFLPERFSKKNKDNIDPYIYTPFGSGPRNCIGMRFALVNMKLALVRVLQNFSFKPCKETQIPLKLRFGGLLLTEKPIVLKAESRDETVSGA

O=c1[nH]c(=O)[nH]c(=O)[nH]1
inactive: all assays above

CC(C)(C)CC(C)(C)c1ccc(O)cc1
active: [4] 50 µM | [5] 82.8 µM | [9] 3.33 µM | CYP2E1 (gene 1571) 26.5 µM | CYP4A11 (gene 1579) 72.3 µM
inactive: all other assays above

C=CC(=O)OCCCCCC(C)C
active: [4] 0.483 µM | [7] 50 µM
inactive: all other assays above

O=C(Nc1ccc2[nH]ccc2c1)c1cc2cc(F)ccc2n1Cc1cccc(F)c1
inactive: [2] | [5] | [6] | [8] | [13] | [14]
active: [1] 19.2 µM | [3] 25.2 µM | BCL2L11 (gene 10018) 12.4 µM | [4] 56.2 µM | [7] 12.5 µM | [9] 35.1 µM | [10] 73.6 µM | CYP2C8 (gene 1558) 27 µM | CYP2E1 (gene 1571) 21.9 µM | CYP4A11 (gene 1579) 16.6 µM | [11] 83.5 µM | [12] 18 µM | [15] 9.92 µM | [16] 75.6 µM

O=C(O)C(Cl)(Cl)Cl
inactive: all assays above

O=[N+]([O-])c1ccc(O)c([N+](=O)[O-])c1
active: [2] 13.3 µM | [3] 24.2 µM | BCL2L11 (gene 10018) 13.1 µM | [4] 25.3 µM | [5] 12.9 µM | [7] 17.2 µM | [8] 22.3 µM | [9] 16 µM | [10] 19.5 µM | CYP2C8 (gene 1558) 40.1 µM | CYP2E1 (gene 1571) 20.5 µM | CYP4A11 (gene 1579) 31.5 µM | [11] 22.2 µM | [12] 89.7 µM | [13] 12.9 µM | [14] 12.5 µM | [16] 16.4 µM
inactive: [1] | [6] | [15]

CCC(=O)C(CC(C)N(C)C)(c1ccccc1)c1ccccc1 (stereo not drawn)
active: [3] 36.2 µM | [7] 36.2 µM | [9] 2.41 µM | [10] 10.1 µM | CYP2E1 (gene 1571) 36.2 µM | [12] 36.2 µM
not listed: [11] | [16]
inactive: all other assays above

CCN1CCC2(CC1)COc1cc3c(cc12)N(C(=O)c1ccc(-c2ccc(-c4nnc(C)o4)cc2C)cc1)CC3
active: [2] 21.3 µM | [4] 24.6 µM | [8] 21.8 µM | [9] 28.3 µM | [10] 21.9 µM | CYP2E1 (gene 1571) 17.7 µM | CYP4A11 (gene 1579) 46.8 µM | [11] 28 µM | [12] 11.6 µM | [14] 11.9 µM
inactive: [1] | [3] | BCL2L11 (gene 10018) | [5] | [6] | [7] | CYP2C8 (gene 1558) | [13] | [15] | [16]
